LASV entry inh = inhibitors of Lassa virus binding or cell entry; Lassa virus pseudotype entry inhibition, cell reporter; Potency, µM (top dose mostly 37.9 µM), without a hit: at the top dose activity change, negative = inhibition, most hits filed as inhibitors; hit rate 1.2% among 300,000; AID 540256; calls by dose curve; tested in HEK293 cells; note: nearly all actives have a fitted effect of over 50% in size
Sm TGR inh = blocks Schistosoma mansoni thioredoxin glutathione reductase. Q962Y6. purified TGR, DTNB reduction, TNB absorbance 405 nm. Potency, µM (titrated, usually from 114 µM), inactives show top-dose activity change, negative = inhibition, most hits filed as inhibitors. hit rate 3% among 360,000. AID 485364; active = well fitted inhibition curve with a large enough effect; inconclusive = small, poorly fitted or top-dose-only effect; inactive = no such curve, though single readings can be large or run the other way; note: nearly all actives have a fitted effect of over 60% in size
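Kinetic colorimetric format: TGR-catalysed, NADPH-driven DTNB reduction monitored via TNB absorbance. Enzyme dispensed at 20 nM; compound exposure 15 min at room temperature before reaction start.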
FMDV inh = blocks foot and mouth disease virus; FMDV antiviral cell-based qHTS; Potency, µM (series often up to 57.9 µM), for inactives: top-dose activity change, negative = inhibition, usual class: inhibitors; hit rate 1.2% among 410,000; AID 1159524; calls by dose curve; tested in HEK293T cells; note: read-out not given here; nearly all actives have a fitted effect of over 45% in size
MARV entry inh = inhibitors of Marburg virus binding or cell entry. Marburg virus pseudotyped entry inhibition, cell reporter. Potency, µM (doses to about 37.8 µM), for inactives: at the highest dose activity change, negative = inhibition, hits mostly inhibitors. hit rate 1.8% among 300,000; calls by dose curve; tested in HEK293 cells
VACV mCherry inh = inhibitors of vaccinia virus infection (mCherry reporter signal) | Potency, µM (doses to about 36.5 µM), for the others: at the top dose activity change, negative = inhibition, hits mostly inhibitors | hit rate 0.63% among 310,000 | Vaccinia virus mCherry reporter infection, fluorescence | AID 720579; calls by dose curve; tested in A549 cells; note: nearly all actives have a fitted effect of over 35% in size
Vaccinia Venus = vaccinia inhibition (Venus reporter); Vaccinia virus Venus reporter expression, fluorescence; Potency, µM (series often up to 36.5 µM), for inactives: at the highest dose activity change, negative = inhibition, most hits filed as inhibitors; hit rate 0.46% among 330,000; AID 720580; calls by dose curve; tested in A549 cells; note: nearly all actives have a fitted effect of over 30% in size
Numbers without * were called inactive; i = inactive; ? = inconclusive; . = no result given; [ ] = another dose, or the depositor's remark. This is a sample that favours compounds with a hit; in the whole collection about 5.4% have one here. % is set by controls: 0 for no effect and ±100 for the full control effect; potency is the fitted concentration of half-maximal effect.

SMILES	LASV entry inh	Sm TGR inh	FMDV inh	MARV entry inh	VACV mCherry inh	Vaccinia Venus
CCOc1ccc(C(c2c(O)cc(C)n(CCOC)c2=O)N2CCC(C)CC2)cc1 (centres undefined)	-29%[46.1 µM]	20µM*	-14%	.	-13%[7.34 µM]	-5%[7.34 µM]
COC(=O)[C@H]1[C@@H](c2cccc(C(F)(F)F)c2)NC(=O)N(Cc2ccccc2)[C@@H]1C	.	.	.	25%[14.2 µM]	.	.
COc1ccc(C2C(C(=O)Nc3ccccc3OC)=C(C)Nc3c(C(=O)Nc4ccccc4)cnn32)c(OC)c1 (centres undefined)	9%[46.1 µM]	33%	-12%	.	-11%	-28%
CC(=O)N1CCc2c(sc3c2c(=O)n(Cc2ccccc2)c(=O)n3Cc2cccc(Cl)c2)C1	.	12%	?	?	-7%	-25%
COc1ccc(NC2CC(=O)N(c3ccccc3)C2=O)cc1 (centres undefined)	?	?	24%	?	.	-13%
N#CC1(C#N)COC23CCCCC2C1(C#N)C(=N)O3 (centres undefined)	22%	56µM*	-6%	22%	.	.
COc1ccc(NC(=O)CSCc2cnn(-c3ccccc3)c2-n2cccc2)cc1	4%[46.1 µM]	1%	-15%	-2%[46.1 µM]	-12%	-16%
Cc1cc(C(=O)CSc2ncn[nH]2)c(C)n1-c1cccc(S(=O)(=O)N2CCOCC2)c1	0%	-12%	28µM*	?	-2%	-16%
COc1ccc(-n2c(-c3ccccc3F)nc3c(cnn3-c3ccc(C)cc3)c2=O)cc1	?	8%	-25%	?	-17%[7.34 µM]	-11%[7.34 µM]
CC(C)c1ccc(CN(C(=O)/C=C/c2ccco2)C2CCS(=O)(=O)C2)cc1 (centres undefined)	?	3.5µM*	0%	-5%	i	-6%
Cn1c(=O)c(C(=O)COC(=O)c2cc(-c3ccco3)nc3ccccc23)c(N)n(Cc2ccccc2)c1=O	-17%	3.2µM*	.	-22%	.	.
Oc1ccc(-c2n[nH]c(=S)n2-c2ccc3c(c2)OCCO3)c(O)c1	?	-6%	2µM*	?	?	-26%
CCOc1ccc(-n2c(C)cc(C(=O)CCl)c2C)cc1	10µM*	4.5µM*	28µM*	?	-30%	-9%
CC(=O)N(\C=C/C=C/C=C1\Sc2ccccc2C1=O)c1ccccc1	-14%	16µM*	-11%	?	-23%	25%
Cc1c(C(=O)NCc2ccc3c(c2)OCO3)oc2ccc(S(=O)(=O)N3CCCCCC3)cc12	-27%	3%	?	13µM*	-29%	-23%
Cc1cc(NC(=O)CCl)nn1C	?	28µM*	35µM*	7.9µM*	?	?
COc1ccc2c3n(nc2c1)CCN=C3c1ccc(C)cc1	.	-8%	9%	.	-27%	?
Oc1ccc(COC2CCCC2)c2cccnc12	.	18µM*	.	.	.	.
O=C(c1nc2ccc(Cl)cn2c1CN1CCCC1)N1CCc2ccccc2C1	.	40µM*	-16%	.	.	.
COc1cccc(NC(=O)N(Cc2c[nH]c3ccccc23)C2CCCCCC2)c1	-28%[46.1 µM]	-3%	-2%	-32%[46.1 µM]	?	?
COc1ccccc1N1CCN(C(=O)c2ccc(C(C)(C)C)cc2)CC1	-12%	-13%	?	-29%	11µM*	10µM*
COc1cccc2nc3c(C(=O)NCCN(C)C)cccc3cc12	?	.	0%	7.1µM*	3.5µM*	4.5µM*
Cc1cc(C2=CC(C)(c3cc(C)oc3C)Nc3nc(C(F)(F)F)nn32)c(C)o1 (centres undefined)	.	10µM*	.	-3%	.	.
NC(=O)c1c(NC(=O)CN2CCOCC2)sc2c1CCC2	-7%	35µM*	-21%	31%	.	56%
COc1ccc2nc(C)cc(N/N=C/c3ccccc3)c2c1	?	-1%	-4%	?	14µM*	?
SMILES	LASV entry inh	Sm TGR inh	FMDV inh	MARV entry inh	VACV mCherry inh	Vaccinia Venus
O=[N+]([O-])c1c(NCCCO)cc(N2CCN(Cc3ccc4c(c3)OCO4)CC2)c2nonc12	?	-7%	18µM*	?	-6%	-24%
CCOC(=O)c1nc2sc(C)c(C)c2c(=O)[nH]1	-3%	0%	17%	17%	-14%	-6%
CCCN1C(=O)COc2ccc(C(=O)c3ccccc3C(=O)O)cc21	3%[46.1 µM]	-10%	2%	1%[46.1 µM]	-4%	-18%
COc1cc2oc3ccccc3c2cc1N(CC(=O)N(C)C)S(=O)(=O)c1ccc(C)cc1	24%	-27%	-13%	-8%[46.1 µM]	.	-2%
CCOC(=O)c1ccc(NC(=O)CC2C(=O)N(c3ccc(F)cc3)C(=O)N2Cc2ccc(C)cc2)cc1 (centres undefined)	-11%[46.1 µM]	-15%	-9%	?	-6%	-12%
C#CCNC(=O)C1=C[C@@H](c2ccccc2)C[C@@H](OCc2ccc(CO)cc2)O1	.	45µM*	0%	.	-18%	-12%
COC(=O)c1c(OCc2ccccn2)cc(=O)n2c1CCN(Cc1ccc3nsnc3c1)CC2	.	.	-5%	.	-2%	0%
O=C(NCC1(N2CCOCC2)CCCC1)c1cnn(-c2nccc(-c3cccs3)n2)c1C1CC1	.	.	-4%	.	-11%	10%
COc1ccccc1N1CCN(C(=O)N2CCOCC2)CC1	0%	2%	3%	-9%	.	.
CC(=O)N1CCN(C(=O)CCc2nnc(CCCCc3ccccc3)o2)CC1	2%[46.1 µM]	45µM*	2%	-3%[46.1 µM]	-1%	-11%
COc1ccc(C2c3ccc4ccccc4c3Oc3ncn(CCCN(C)C)c(=N)c32)cc1 (centres undefined)	?	1%	1%	1.8µM*	?	?
CCc1cc(=O)oc2cc(OC(=O)CN3C(=O)NC4(CCCC4)C3=O)ccc12	-17%	?	-6%	14%	-14%	-8%
C#CCOCCOCCOCCNc1nc(N2CCN(C(=O)CCCCCCCCCCNC(=O)[C@H](CCCCN)n3cc(C[C@@H](C)CC)nn3)CC2)nc(N2CCN(C(=O)CCCCCCCCCCNC(=O)[C@@H]([C@H](C)O)n3cc(C)nn3)CC2)n1	.	7%	?	.	11µM*	7.9µM*
COc1ccc(CCC(=O)NCc2nc3cccnc3n2Cc2ccc(C)cc2)cc1	-1%[46.1 µM]	-1%	-10%	.	-9%	-13%
CCOc1ccc(S(=O)(=O)NCCC(=O)NCCc2ccc(C(C)C)cc2)cc1	?	-1%	?	?	-19%	?
CC(Sc1nnc(-c2cccs2)n1-c1ccccc1)C(=O)NCc1ccco1 (centres undefined)	?	45µM*	?	-27%	.	-15%
COc1ccc(NC(=O)c2cc(-c3ccco3)nc3ccccc23)cc1S(=O)(=O)N1CCOCC1	.	7.9µM*	-29%	.	-3%	0%
O=S(=O)(c1ccc2nc(Nc3ccc(Br)cc3F)ccc2c1)N1CCCCC1	0%[46.1 µM]	-7%	-9%	.	-20%	-7%
NCCNS(=O)(=O)c1cccc2c(Cl)cccc12	-29%	.	-12%	11µM*	.	.
CCOC(=O)c1cccc(NC(=O)CN2CCN(c3ccc(OC)cc3)CC2)c1	1.1µM*	0%	-23%	-12%	i	-27%
CCCNC(=O)C(Cc1ccccc1)NS(=O)(=O)c1ccc2c(c1)CCC(=O)N2 (centres undefined)	.	6%	35%	.	31%	-4%

Source: PubChem BioAssay (National Center for Advancing Translational Sciences (NCATS))
